Rows were chosen to be rich in hits. Some 9% of all compounds tested hit in one or more screens of this group.
KinaseGlo FLuc: counter-screen: inhibitors of Kinase-Glo firefly luciferase; Q27757; Kinase-Glo luciferase, ATP luminescence, 8 min; Potency, µM (titrated, usually from 38.3 µM), hits mostly inhibitors; actives 0.28% (n = 200,000); active = well fitted curve in the direction sought with a large enough effect; inconclusive = small, poorly fitted or top-dose-only effect, or another doubt; inactive = no such curve, though single readings can be large; an effect the other way counts as inactive or inconclusive; also: nearly all actives have a fitted effect of over 60% in size
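Substrate mix (final 50 mM imidazole pH 7.2, 50 mM KCl, 7 mM MgCl2, 10 uM ATP, 0.01% Tween 20, 0.05% BSA) plus pin-tool compound, then Kinase-Glo detection mix; 8 min ambient, luminescence read.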
IMPase Li cell: membrane-permeable IMPase blocker, potentiated with lithium; CHO-M1 cells, IP1 TR-FRET (IP-One), carbachol + lithium; Potency, µM (titrated, usually from 59.4 µM), most hits filed as inhibitors; actives 0.35% (n = 210,000); active = well fitted curve in the direction sought with a large enough effect; inconclusive = small, poorly fitted or top-dose-only effect, or another doubt; inactive = no such curve, though single readings can be large; an effect the other way counts as inactive or inconclusive;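 also: IP1 builds up when IMPase is blocked and the TR-FRET signal falls; nearly all actives have a fitted effect of over 50% in size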
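CHO cells stably expressing M1 receptor (2000/well) were cultured 16–30 h, then exposed to compounds with a small lithium addition for 30 min at 37C. IP1 was measured by TR-FRET competition; AC50 from Hill fits.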
HPGD inh: blocks human HPGD enzyme activity; actives 4.3% (n = 150,000); purified HPGD, NADH fluorescence kinetic, PGE2 substrate; Potency, µM, actives largely listed as inhibitors; AID 894; P15428
Target sequence (P15428 whole entry, looked up): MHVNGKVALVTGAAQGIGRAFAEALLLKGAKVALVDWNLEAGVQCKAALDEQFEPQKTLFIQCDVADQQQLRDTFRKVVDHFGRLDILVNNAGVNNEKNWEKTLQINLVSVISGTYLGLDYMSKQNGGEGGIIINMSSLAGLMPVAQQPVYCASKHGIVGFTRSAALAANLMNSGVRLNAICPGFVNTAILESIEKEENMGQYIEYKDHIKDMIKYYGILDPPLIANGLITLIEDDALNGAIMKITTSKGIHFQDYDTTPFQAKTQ
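20 nM HPGD preincubated 15 min at room temperature with compound in 50 mM Tris-HCl pH 8, 0.01% Tween 20. Started with 1 mM NAD+ and 30 uM prostaglandin E2; NADH fluorescence (360/450 nm) read 5 times over 30-s intervals, last minus first.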
ALDH1A1 block: inhibitors of human aldehyde dehydrogenase 1A1 | P00352 | Purified ALDH1A1, NADH fluorescence, propionaldehyde substrate | actives 7.3% (n = 220,000) | Potency, µM (top dose mostly 75.3 µM), actives largely listed as inhibitors
LMNA splice mod: modulators of lamin A splicing | HeLa LMNA splicing GFP/RFP minigene ratio, 48 h | Potency, µM (highest dose often 46.1 µM), actives largely listed as inhibitors | actives 0.01% (n = 200,000) | AID 1487; active = well fitted inhibition curve with a large enough effect in the signal ratio, with a control signal flat, not every such curve was filed as active; inconclusive = small, poorly fitted or top-dose-only effect, or effect the other way, or a change in a side signal; the % refers to the signal ratio
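S3 HeLa stable clones carrying a lamin A-EGFP splicing minigene plus DsRed2 were seeded at 600 cells/well in Opti-MEM with 2% FBS, pin-dosed and incubated 48 h at 37°C. Acumen cytometry (488 nm) gave the GFP/RFP total-intensity ratio.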
Large screens that a line does not name were inactive. Unless noted, calls follow the shape of the dose curve; as a rule, active = well fitted inhibition curve with a large enough effect (not every such curve was filed as active); inconclusive = small, poorly fitted or top-dose-only effect, or another doubt; inactive = no such curve, though single readings can be large or run the other way.

CC(NC(=O)CN1CCN(c2ncccn2)CC1)c1ccc(F)cc1 (centres undefined)	none
Cc1[nH]c(=O)[nH]c(=O)c1Cc1cccc2ccccc12	ALDH1A1 block 10µM (no result: HPGD inh, LMNA splice mod)
N#Cc1ccc(CN2CC[C@@]3(CCCN(C(=O)c4cc(C(F)(F)F)cc(C(F)(F)F)c4)C3)C2)cc1	none (no result: LMNA splice mod)
COc1cccc(-c2ccc3ncnc(N4CCOCC4)c3c2)c1	LMNA splice mod inconclusive (no result: KinaseGlo FLuc, HPGD inh)
COc1ccc(OCCNC(=O)c2ccccc2OCC(=O)N2CCCCC2)cc1	ALDH1A1 block 3.5µM, LMNA splice mod inconclusive
O=C(c1cccc(N2C(=O)C3C4C=CC(C4)C3C2=O)c1)N1CCN(c2ccccc2)CC1 (centres undefined)	none (no result: HPGD inh, LMNA splice mod)
O=C(C1=NN[C@@H]2C(=O)N(c3cccc(F)c3)C(=O)[C@H]12)c1cnccn1	ALDH1A1 block 6.3µM (no result: KinaseGlo FLuc, IMPase Li cell, HPGD inh, LMNA splice mod)
COC(=O)c1sccc1S(=O)(=O)N(CC(=O)Nc1ccccc1)c1ccccc1	none (no result: KinaseGlo FLuc, IMPase Li cell, HPGD inh, ALDH1A1 block)
Cc1nn(-c2ccccn2)c2c1C(=O)C(Br)CC2 (centres undefined)	ALDH1A1 block 11µM, LMNA splice mod inconclusive (no result: HPGD inh)
CCOc1ccc(S(=O)(=O)Nc2nc3ccc(OC)cc3s2)cc1	none
CC1CCCN(c2ccc(C(=O)NCC3CCCO3)cn2)C1 (centres undefined)	HPGD inh 11µM
N#C/C(=C\c1ccc([N+](=O)[O-])cc1)c1nc(C2CC2)cs1	none
CC(C)(C)NC(=O)C(c1cccnc1)N(C(=O)c1ccc(Cl)nc1)C1CCCC1 (centres undefined)	ALDH1A1 block 5.62µM (no result: HPGD inh, LMNA splice mod)
CCc1nc(NCCN2CCOCC2)c2oc3ccccc3c2n1	ALDH1A1 block 0.89µM
Cc1ccc(S(=O)(=O)CCSC(=N)N)cc1	ALDH1A1 block 0.11µM, LMNA splice mod inconclusive (no result: HPGD inh)
Nc1ncnc2nc[nH]c12	LMNA splice mod inconclusive
O=C(c1ccccc1)N1CCN(c2ncnc3sc4c(c23)CCC4)CC1	ALDH1A1 block 1.3µM, LMNA splice mod inconclusive
Cc1cc(Cl)ccc1NC(=O)c1cc(S(=O)(=O)N2CCOCC2)cn1C	none (no result: KinaseGlo FLuc, IMPase Li cell, HPGD inh, ALDH1A1 block)
C[C@@H](C(=O)NCC1CC1)[C@@H]1C[C@@]1(C)[C@@H](NC(=O)OCc1ccccc1)c1ccccc1	none
c1csc(CNc2ccnc(-c3ccoc3)n2)c1	ALDH1A1 block 11.2µM, LMNA splice mod inconclusive (no result: KinaseGlo FLuc, HPGD inh)
Cc1cc(C)c2c(CN3CCN(Cc4ccc5c(c4)OCO5)CC3)cc(=O)oc2c1C	ALDH1A1 block 1.58µM, LMNA splice mod inconclusive
COc1ccc(NC(=O)C2CCN(C(=O)c3ccccc3)CC2)c(OC)c1	ALDH1A1 block 1.6µM
COc1ccc2cc(S(=O)(=O)N3CCCCC3)ccc2c1S(=O)(=O)N1CCCCC1	ALDH1A1 block 0.178µM, LMNA splice mod inconclusive
Oc1c(C(c2ccccc2)N2CCc3ccccc3C2)sc2ncnn12 (centres undefined)	HPGD inh 31.6µM, ALDH1A1 block 7.08µM, LMNA splice mod inconclusive
Fc1ccc(COc2ccccc2C(=S)N2CCCC2)cc1	HPGD inh 8.91µM, ALDH1A1 block 7.94µM, LMNA splice mod inconclusive
COc1ccc(S(=O)(=O)Nc2ccc(S(=O)(=O)N3CCCC3)cc2)cc1	ALDH1A1 block 0.0891µM
CCCCNS(=O)(=O)c1ccc2nc(-c3cccnc3)cc(C(=O)NCCCOC)c2c1	none (no result: HPGD inh)
COc1ccc(CN(C(=O)/C=C/c2ccco2)C2CCS(=O)(=O)C2)cc1 (centres undefined)	ALDH1A1 block 14µM (no result: KinaseGlo FLuc, IMPase Li cell, HPGD inh, LMNA splice mod)
CC(C)(C)c1cc(/C=C(\C#N)C(N)=S)cc(C(C)(C)C)c1O	HPGD inh inconclusive, ALDH1A1 block 2.82µM, LMNA splice mod inconclusive
COc1ccccc1-c1ccc(=O)n(CC(=O)Nc2ccc(C(=O)N3CCCC3)cc2)n1	HPGD inh 14.1µM, ALDH1A1 block inconclusive
O=C(COc1ccccc1)N1CCN(C(=O)c2cccc(F)c2)CC1	none
Cc1ccc(NC(=O)CC2SC3=NCCN3C2=O)cc1 (centres undefined)	ALDH1A1 block 3.5µM
COc1ccccc1Cc1nc2ccccc2nc1SCC(=O)NCc1ccc(F)cc1	none (no result: KinaseGlo FLuc, IMPase Li cell, HPGD inh, ALDH1A1 block)
O=c1c(-c2n[nH]c(=S)o2)cccn1Cc1ccccc1	ALDH1A1 block inconclusive (no result: HPGD inh, LMNA splice mod)
COc1ccc(NS(=O)(=O)c2ccc(NS(=O)(=O)c3ccc(SC)cc3)cc2)c(OC)c1	ALDH1A1 block inconclusive

Bioassay records: PubChem BioAssay, National Center for Advancing Translational Sciences (NCATS)
